Rows were chosen to be rich in hits. Some 5.4% of all compounds tested hit in one or more screens of this group.
HSF1 inh – HSF1 inhibition; NIH3T3-HGL HSE-luciferase, MG132-induced, luminescence 8 h; active compounds read low; activity change, negative = inhibition, % at 7.5 µM (by protocol); hit rate 0.77% among 300,000; AID 2098;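 active = more than half of replicate wells show activity change below -50%, luminescence cut by over half; inconclusive = some wells, but at most half, below -50%; inactive = no replicate well below -50%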;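 also: luciferase reports HSF-1 transcriptional activity via heat shock element; 0% = median of DMSO wells and -100% = zero luminescence signal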
AHR activator – human AHR activation. P35869. AHR-responsive luciferase reporter cells, luminescence. activation, % at 5 µM. hit rate 2.5% among 320,000; in the data active = activation above about 47%;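 also: 0% = vehicle wells and 100% = reference agonist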
DAX1 inh – inhibits human nuclear receptor DAX1; P51843; HEK293 Gal4-DAX1 luciferase reporter, luminescence; inhibition, % at 6.75 µM; hit rate 0.99% among 340,000;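 active = inhibition above the mean over all tested compounds plus 3 SD, cut at about 4.2% in these data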;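 also: 0% = DAX1-transfected cells with DMSO and 100% = empty-vector control cells with DMSO; inhibition shows as a rise in luminescence from relieved DAX1 repression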
Target sequence (P51843 207-470 limits assumed): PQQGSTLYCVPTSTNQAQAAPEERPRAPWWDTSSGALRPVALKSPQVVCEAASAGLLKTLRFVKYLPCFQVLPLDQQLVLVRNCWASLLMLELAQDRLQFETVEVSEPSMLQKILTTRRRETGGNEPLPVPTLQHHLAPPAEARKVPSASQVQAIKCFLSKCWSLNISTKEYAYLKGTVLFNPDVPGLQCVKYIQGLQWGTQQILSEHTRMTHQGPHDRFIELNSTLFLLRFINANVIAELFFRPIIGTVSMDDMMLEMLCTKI
GAA850 FXN act – frataxin GAA850 promoter activation | hit rate 0.56% among 360,000 | HEK293 lucGAA850 FXN promoter luciferase reporter, 24 h; percent of 10 µM SAHA response | activation, % at 6 µM;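 active = activation above the average of all compounds screened plus 3 SD, cutoff fixed separately per campaign, cut at about 7.5% in these data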;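 also: 0% = DMSO wells and 100% = 10 µM SAHA wells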
HSF-1 act – increases HSF-1 driven luciferase reporter signal | NIH3T3-HGL HSF-1 luciferase reporter, MG132, 8 h; 100% = twice DMSO control signal | activation, % at 9 µM | hit rate 1.7% among 300,000 | AID 504408;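 active = mean replicate activation of at least 50% with a set share of replicates each reaching 50%; inconclusive = only one of those two conditions met; inactive = mean below 50% and too few replicates reaching it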;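 also: 0% = median of the neutral control wells and 100% = twice that signal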
An asterisk follows results filed as active.

Screening CNC(=O)NC(=O)C(C)OC(=O)c1c2c(nc3ccccc13)/C(=C/c1cccs1)CC2 (stereo not given) returned HSF1 inh 21, AHR activator -1, DAX1 inh -4, GAA850 FXN act 4 and HSF-1 act 60*.
Screening Cc1ccc(/C=C2\SC(=S)N(CCCC(=O)Nc3cccnc3)C2=O)cc1 returned HSF1 inh -60*, AHR activator -20, DAX1 inh -2, GAA850 FXN act -15 and HSF-1 act -70.
`c1cncc(CNc2ncnc3ccc(-c4ccc5c(c4)OCO5)cc23)c1` gave AHR activator 53*, DAX1 inh 0 and GAA850 FXN act 1.
For O=C(Nc1ccc(S(=O)(=O)N2CCOCC2)cc1)c1cccc(Br)c1 the results were HSF1 inh -3, AHR activator -1, DAX1 inh 2, GAA850 FXN act 2 and HSF-1 act -6.
Screening C[C@H](NC(=O)[C@H](Cc1ccccc1)n1c(=O)[nH]c2ccccc2c1=O)C(=O)N1CCC(C(=O)O)CC1 returned HSF1 inh 1, AHR activator 1, DAX1 inh 4.9*, GAA850 FXN act 0 and HSF-1 act -4.
`O=c1[nH]c(-c2cccnc2)nc2sc(-c3ccccc3)cc12` gave AHR activator 75*, DAX1 inh 3 and GAA850 FXN act -3.
Screening CC1CCCN(C(=O)CN(C)S(=O)(=O)c2ccc3c(c2)c(=O)n(C)c(=O)n3C)C1 (stereo not given) returned HSF1 inh 0, AHR activator 1, DAX1 inh 1, GAA850 FXN act 1 and HSF-1 act -19.
O=C(c1ccc(CS(=O)(=O)c2ccccc2)o1)N1CCOCC1 was read as HSF1 inh -1, AHR activator 3, DAX1 inh 5.6*, GAA850 FXN act -1 and HSF-1 act 6.
Screening CCOc1cc(/C=N/NC(=O)c2ccc3c(c2)OCCO3)cc(Br)c1O returned HSF1 inh -73*, AHR activator 3, DAX1 inh 1, GAA850 FXN act 1 and HSF-1 act -74.
O=C(NCc1ccccc1)c1c[nH]c2cc3c(cc2c1=O)OCCO3 was read as HSF1 inh -5, AHR activator 77*, DAX1 inh 2, GAA850 FXN act 3 and HSF-1 act 12.
`Cc1ccc(OCC(=O)Nc2ccccc2C(N)=O)cc1` gave HSF1 inh 13, AHR activator 1, DAX1 inh 3, GAA850 FXN act 4 and HSF-1 act 57*.
Screening COC(=O)c1sc(Nc2ccccc2)nc1C returned HSF1 inh 27, AHR activator 8, DAX1 inh 1, GAA850 FXN act 9.9* and HSF-1 act 31.
Cc1ccc(S(=O)(=O)n2nc(C)cc2C)cc1 was read as HSF1 inh 0, AHR activator -2, DAX1 inh 1, GAA850 FXN act -2 and HSF-1 act 5.
CCOc1ccc(S(=O)(=O)Nc2cccc(C(=O)NCC(c3ccco3)N3CCCC3)c2)cc1 (stereo not given) was read as AHR activator 1, DAX1 inh 2 and GAA850 FXN act -1.
O=C1Nc2cc(Cl)c(Cl)cc2N(O)N1c1ccc(Cl)c(Cl)c1 was read as HSF1 inh -6, AHR activator 57*, DAX1 inh 0, GAA850 FXN act 1 and HSF-1 act -10.
`Cc1ccc(-c2nn3cnnc3c3ccccc23)cc1C` gave HSF1 inh 4, AHR activator 2, DAX1 inh 0, GAA850 FXN act 4 and HSF-1 act -5.
For COc1ccc(S(=O)(=O)N2CCCCCC2)cc1NC(=O)CCCOc1ccccc1 the results were AHR activator 0, DAX1 inh -1 and GAA850 FXN act 3.
C(=N\NC1=Nc2cccc3cccc1c23)/c1cccnc1 was read as HSF1 inh 18, AHR activator 74*, DAX1 inh 2, GAA850 FXN act 4 and HSF-1 act 26.
For CC(/C=N/NC(=O)Cc1cccs1)=C\c1ccccc1 the results were HSF1 inh 60, AHR activator 7, DAX1 inh 0, GAA850 FXN act 6 and HSF-1 act 122*.
For O=C(/C=C/c1ccco1)NC(=S)Nc1ccccc1N1CCCC1 the results were HSF1 inh -3, AHR activator 65*, DAX1 inh -1, GAA850 FXN act 2 and HSF-1 act -2.
Screening O=C(NCCN1CCOCC1)c1cc(Cl)ccc1Cl returned HSF1 inh -7, DAX1 inh 0, GAA850 FXN act 1 and HSF-1 act -4.
Screening COc1ccc(OC)c(-n2c(=O)c3ccccc3c3ccccc3c2=O)c1 returned HSF1 inh 22, AHR activator 1, DAX1 inh 0, GAA850 FXN act 3 and HSF-1 act 59*.
For CCCOc1ccc(C(O)(CCN2CCCCC2)c2ccccc2OC)cc1 (stereo not given) the results were HSF1 inh 1, AHR activator 3, DAX1 inh 1, GAA850 FXN act -2 and HSF-1 act -5.
`Cc1cccc(-n2ncc3c(N(C)Cc4ccccc4)ncnc32)c1` gave HSF1 inh 45, AHR activator 8, DAX1 inh 4, GAA850 FXN act 3 and HSF-1 act 61*.
Screening CC(=O)c1sc(NC(=O)Cc2c(F)cccc2Cl)nc1C returned HSF1 inh 6, AHR activator -4, DAX1 inh -1, GAA850 FXN act -1 and HSF-1 act 3.
Screening CC(C)c1ccc(N(C(=O)CNC(=O)c2ccco2)C(C(=O)NC2CCCC2)c2cccnc2)cc1 (stereo not given) returned HSF1 inh 4, AHR activator -3, DAX1 inh 0, GAA850 FXN act 0 and HSF-1 act -5.
`O=C1/C(=C/N(C(=O)c2ccco2)c2ccc(Cl)cc2)Sc2ccccc21` gave HSF1 inh 14, AHR activator 17, DAX1 inh 2, GAA850 FXN act 2 and HSF-1 act 37.
Screening O=C(c1ccc(Cl)nc1)c1cccs1 returned HSF1 inh -4 and AHR activator 54*.
`COc1ccc(-c2csc(NC(=O)CSc3n[nH]c(N)n3)n2)cc1` gave HSF1 inh 3, AHR activator 49*, DAX1 inh 0, GAA850 FXN act 3 and HSF-1 act 17.
For CSCCC(NS(=O)(=O)c1cccs1)C(=O)NCc1ccccc1 (stereo not given) the results were HSF1 inh -52*, AHR activator 1, DAX1 inh 0, GAA850 FXN act 2 and HSF-1 act -57.
`CC1(C(=O)NS(=O)(=O)Cc2ccccc2C(F)(F)F)CCN1C(=O)c1cccc(F)c1` (stereo not given) gave GAA850 FXN act 3.
Screening O=C(O)CN1C(=O)/C(=C2\C(=O)N(Cc3ccccc3Cl)c3ccccc32)SC1=S returned HSF1 inh 2, AHR activator 60*, DAX1 inh 0, GAA850 FXN act 3 and HSF-1 act 7.
For COc1ccc(C(=O)Nc2ccccc2C(=O)Nc2cccc(C)n2)cc1 the results were HSF1 inh 15, AHR activator 25, DAX1 inh -1, GAA850 FXN act 2 and HSF-1 act 17.

Screening results (PubChem)
